HPGD block: qHTS Assay for Inhibitors of HPGD (15-Hydroxyprostaglandin Dehydrogenase) | 15-hydroxyprostaglandin dehydrogenase [NAD(+)] (Homo sapiens), P15428 | Potency, µM, hits mostly inhibitors | AID 894, 2007 | 4.3% of 150,000 active | purified HPGD, NADH fluorescence kinetic, PGE2 substrate
Target sequence (P15428 whole entry, looked up): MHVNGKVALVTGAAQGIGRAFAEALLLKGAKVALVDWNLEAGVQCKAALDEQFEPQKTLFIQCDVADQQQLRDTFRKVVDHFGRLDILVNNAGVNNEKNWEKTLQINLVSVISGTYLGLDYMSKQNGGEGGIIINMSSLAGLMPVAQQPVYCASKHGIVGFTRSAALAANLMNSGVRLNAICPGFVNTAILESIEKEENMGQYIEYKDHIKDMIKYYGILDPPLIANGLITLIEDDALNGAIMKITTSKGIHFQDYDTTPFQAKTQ
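NADH formation kinetics: reaction with 30 uM PGE2 and 1 mM NAD+ (final), 20 nM enzyme, Tris-HCl pH 8 with Tween 20, after 15 min compound preincubation at room temperature. Fluorescence change, last versus first of five reads.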
ALDH1A1 block: qHTS Assay for Inhibitors of Aldehyde Dehydrogenase 1 (ALDH1A1); Purified ALDH1A1, NADH fluorescence, propionaldehyde substrate; 7.3% of 220,000 active; Potency, µM (series often up to 75.3 µM), most hits filed as inhibitors
PNC inhibitor: High Content Assay for Compounds that inhibit the Assembly of the Perinucleolar Compartment | PC3M PTB-GFP, PNC prevalence imaging, 16 h; hits give low values | activity change (PNC), negative = inhibition, % at 10 µM | 3.1% of 140,000 active;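 active = readout at or below -70, meaning at least 70% loss of cells showing the perinucleolar compartment, a nuclear body marking cancer cells; inconclusive = readout between -30 and a set limit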
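PC3M cells stably expressing PTB-GFP, 750–1000 cells/well, treated 16 h at 37 °C with compound (23 nl of library stock), in duplicate. After paraformaldehyde fixation and Hoechst stain, imaged at 20x; PNC prevalence scored by image analysis.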
Large screens that a line does not name were inactive. Only some compounds are listed: those with a hit (about 11% of all), similar ones and a draw of the others. Unless noted, calls come from the whole dose curve; as a rule, active = well fitted inhibition curve with a large enough effect (not every such curve was filed as active); inconclusive = small, poorly fitted or top-dose-only effect, or another doubt; inactive = no such curve, though single readings can be large or run the other way.

O=C(CN1CCN(c2ccc(Cl)cc2)CC1)Nc1cccc(F)c1	none
COc1cc(C(=O)NNC2=CC(=O)CC(C)(C)C2)cc(OC)c1OC	PNC inhibitor inconclusive
Cc1cnc(CNc2ncnc3ccc(-c4ccc(N(C)C)cc4)cc23)cn1	none (no result: HPGD block, PNC inhibitor)
CC(=O)c1ccc(N2CCN(C(=O)c3cc4c(s3)CCCC4)CC2)cc1	ALDH1A1 block 22.4µM (no result: HPGD block, PNC inhibitor)
Cc1ccc(NC(=O)CCc2c(C)nc3ncnn3c2C)cc1	none
COCCN(C(=O)CNC(=O)c1cccs1)C(C(=O)NC1CCCC1)c1cccs1 (centres undefined)	none
COc1ccc(CCC(C)Nc2cccc(F)c2)cc1 (centres undefined)	ALDH1A1 block 10µM
CCN1CCCC1CNCc1cccc(OC)c1OCc1ccc(F)cc1 (centres undefined)	none
O=C(c1ccncc1)N1CCC2(CCN(Cc3ccccc3)CC2)CC1	none (no result: PNC inhibitor)
OCCC#Cc1ccc(CN2CCN(C3CCCCC3)C(CCO)C2)cc1 (centres undefined)	none (no result: HPGD block, PNC inhibitor)
O=C(O)C1=C(C(=O)Nc2cccc(C(F)(F)F)c2)CCCC1	none (no result: HPGD block, PNC inhibitor)
O=C(Nc1ccccc1O)c1ccc(Cl)cc1	none
CCC(=O)N1CCCc2cc(S(=O)(=O)N3CCN(c4ncccn4)CC3)ccc21	ALDH1A1 block inconclusive
COc1ccccc1NC(=O)NCc1ccc2c(c1)OCO2	none
COC(=O)c1cccc(NC(=O)CSc2nnc(C)n2C)c1	none (no result: HPGD block, PNC inhibitor)
CCN(CC)c1cccc(OC2=NS(=O)(=O)c3ccccc32)c1	ALDH1A1 block 22µM (no result: HPGD block)
CC1C/C(=N\NC(=S)NCc2ccccc2)CC(C)(C)C1 (centres undefined)	ALDH1A1 block 25µM, PNC inhibitor inconclusive
COc1ccc(CCNc2nc(-c3sc(N)nc3C)cs2)cc1OC	ALDH1A1 block inconclusive, PNC inhibitor -107.7
O=C(NCc1cccs1)c1cc(-c2cccc(Cl)c2)on1	PNC inhibitor -124
CC(C)CNC(=O)c1cccc(NC(=O)C(C)C)c1	none (no result: HPGD block, PNC inhibitor)
CC(C)Cn1c(=O)c(-[n+]2ccccc2)c([O-])c2ccccc21	ALDH1A1 block 2.8µM (no result: HPGD block, PNC inhibitor)
COc1ccccc1C(=O)NNC(=S)NC(=O)c1ccco1	none (no result: HPGD block)
CCC(C)NC(=O)c1n[nH]c(=O)c2ccccc12 (centres undefined)	PNC inhibitor -100
O=C(Cc1ccccc1)c1ccc2c(c1)OCCO2	none (no result: HPGD block, PNC inhibitor)
COc1ccc(S(=O)(=O)N2CCCCC2)cc1NC(=O)CSc1ncnc2ccccc12	none
CCNc1nc(NCC)n2c(SCC(=O)Nc3ccc(C(F)(F)F)cc3[N+](=O)[O-])nnc2n1	PNC inhibitor inconclusive
N#CCSc1nc2ccccc2c(=O)n1CCC(=O)NC1CCCCC1	ALDH1A1 block inconclusive, PNC inhibitor inconclusive
O=c1[nH]c2c(s1)C(c1ccco1)C1C3CCC(C3)C1S2 (centres undefined)	ALDH1A1 block 13µM, PNC inhibitor inconclusive
C[C@@H]1Cc2ccccc2N1NC(=O)c1ccc(Cl)c(S(N)=O)c1 (some centres undefined)	ALDH1A1 block 7.9µM (no result: PNC inhibitor)
C=CCc1cc(C)ccc1OCCOCCn1ccnc1	ALDH1A1 block 25µM
CN(C)S(=O)(=O)c1cccc(NC(=O)COC(=O)CCC(=O)c2ccc(F)cc2)c1	none
N#C/C(=C(/O)c1ccco1)c1nc2ccccc2s1	none
O=C1C2=CC[C@H]3C(=O)N(Cc4ccc5c(c4)OCO5)C(=O)[C@@H]3[C@@H]2[C@H](O)[C@@H]2O[C@H]12	none (no result: HPGD block, PNC inhibitor)
c1ccc(-c2cnc(CSc3ncnc4sccc34)o2)cc1	HPGD block 3.2µM
COc1ccc(/C=C/S(=O)(=O)NCc2ccccc2)cc1OC	none (no result: HPGD block, PNC inhibitor)
COc1ccccc1N1CCN(C(=O)c2cc3c(s2)CCC3)CC1	ALDH1A1 block 20µM
CC(=O)N1CCc2c(sc(NC(=O)CN3C(=O)c4ccccc4C3=O)c2C(N)=O)C1	none (no result: HPGD block, PNC inhibitor)
CC12CCC(C(=O)NCc3ccc4c(c3)OCO4)(OC1=O)C2(C)C (centres undefined)	HPGD block 32µM, ALDH1A1 block inconclusive
N#Cc1c(NC(=O)C2CC(c3ccccc3Cl)=NO2)sc2c1CCC2 (centres undefined)	HPGD block inconclusive, ALDH1A1 block inconclusive
CCOC(=O)c1cccc(S(=O)(=O)N2CCOCC2)c1	none (no result: HPGD block, PNC inhibitor)
CC(C)=CCl	none (no result: PNC inhibitor)
Cc1ccc(C)c(/C(O)=C2/C(=O)C(=O)N(CCN3CCOCC3)C2c2ccco2)c1 (centres undefined)	HPGD block inconclusive, ALDH1A1 block 10µM
c1ccc(Cn2nnnc2C(c2cccs2)N2CCSCC2)cc1 (centres undefined)	ALDH1A1 block inconclusive
Cc1ccccc1-c1cc2nc(-c3ccc([N+](=O)[O-])cc3)cc(=O)n2[nH]1	none (no result: HPGD block, PNC inhibitor)
CCCOCC1CC(CCc2nc(=S)[nH][nH]2)C(=O)O1 (centres undefined)	none
CC1=NCCN1S(=O)(=O)c1cc([N+](=O)[O-])ccc1Cl	ALDH1A1 block 7.9µM (no result: HPGD block, PNC inhibitor)
Cc1cccc(N2CN=C3SCC(=O)N3C2)c1	none (no result: HPGD block, PNC inhibitor)
O=[N+]([O-])c1cc(C(F)(F)F)ccc1N1CCC(O)CC1	ALDH1A1 block 11µM (no result: HPGD block, PNC inhibitor)
CCOc1ccccc1C(=O)N[C@H](C(=O)Nc1cc(S(=O)(=O)N(C)C)ccc1OC)C(C)C	ALDH1A1 block 10µM (no result: HPGD block, PNC inhibitor)
O=C(CSc1nnc(-c2ccncc2)n1-c1ccc(F)cc1)NC(=O)NCc1ccco1	ALDH1A1 block 25.1µM
COc1ccc(CNc2cc(-c3ccccc3Cl)ncn2)c(OC)c1	none (no result: HPGD block, PNC inhibitor)
COc1cccc(C(=O)Nc2c(F)cccc2F)c1	none (no result: HPGD block, PNC inhibitor)
Cc1ccnc(NS(=O)(=O)c2ccc(NC(=O)c3ccc([N+](=O)[O-])s3)cc2)n1	none (no result: HPGD block, PNC inhibitor)
Cc1ccc(N2C(=O)CS/C2=C(\C(Cl)=C(Cl)Cl)[N+](=O)[O-])cc1	ALDH1A1 block 20µM
COc1ccc(OCC(=O)Nc2ccc(N3CCN(C(=O)c4ccccc4C)CC3)cc2)cc1	none (no result: HPGD block, PNC inhibitor)
CCOc1ccccc1Nc1nnc(SCC(=O)N2CCCC2)s1	none
CCOC(=O)C(C)S(=O)(=O)c1ccc(C(F)(F)F)cn1 (centres undefined)	PNC inhibitor inconclusive
COc1cc(NC(=O)COC(=O)C=C(C)C)c(C)cc1[N+](=O)[O-]	none (no result: HPGD block, PNC inhibitor)
CCOC(=O)c1c(NC(=O)c2ccc(C)cc2)sc2c1CC(C)(C)OC2	HPGD block inconclusive, ALDH1A1 block inconclusive
Cc1cccc(N2CC3=C(C2=O)C(c2ccccc2)NC(=O)N3C)c1 (centres undefined)	PNC inhibitor -81.1
Cc1ccc(S(=O)(=O)N/N=C/c2c[nH]c3ccccc23)cc1	none (no result: HPGD block, PNC inhibitor)
Clc1ccc(-n2cccc2CN2CCc3c([nH]c4ccccc34)C2c2ccccn2)nc1 (centres undefined)	ALDH1A1 block 14µM (no result: HPGD block, PNC inhibitor)
CC(C)NC(=O)C1CCN(C2CCN(Cc3ccc4cccc(F)c4n3)CC2)CC1	none (no result: HPGD block, PNC inhibitor)
CC1CC(C)CN(Cc2nc3c(c(=O)n(C)c(=O)n3C)n2CCN2CCOCC2)C1 (centres undefined)	ALDH1A1 block 7.9µM
COc1ccc(/C(C)=N\Nc2nc(-c3ccccc3)cc(=O)[nH]2)cc1	HPGD block inconclusive, ALDH1A1 block inconclusive
CC(C)(C)OC(=O)C(Cl)(C(=O)OC(C)(C)C)c1ccc2nnnn2n1	none (no result: HPGD block, PNC inhibitor)
CC(=O)N1C(C)(C)CC(=NOC(=O)c2ccc(C)cc2)CC1(C)C	none (no result: HPGD block, PNC inhibitor)
Cc1ccc2cc(C)c(Sc3nnnn3-c3ccccc3)nc2c1	ALDH1A1 block 5.62µM
O=C(c1ccco1)N1CCN(CC(O)COc2ccc3oc4ccccc4c3c2)CC1 (centres undefined)	PNC inhibitor -92.6
